# Test results published in the supplement of paper PMC11732987, “Enantioselective OTUD7B fragment discovery through chemoproteomics screening and high-throughput optimisation” (Communications Chemistry, 2025).
# A number with no mark means an inactive call.
# Columns and labels:
# Experiment in all cases: log2 ratio of Biotin-Ahx-Ub-VS probe labelling (fragment/DMSO); higher = less target engagement (more negative = stronger competition), active = hit call of the paper (q ≤ 0.05, log2 ratio ≤ -1)
# Conditions in all cases: compound concentration: 200 uM; treatment time: 3 h
# USP19 = molecular target: T1, USP19 (UniProt O94966)
# T1 sequence (whole entry): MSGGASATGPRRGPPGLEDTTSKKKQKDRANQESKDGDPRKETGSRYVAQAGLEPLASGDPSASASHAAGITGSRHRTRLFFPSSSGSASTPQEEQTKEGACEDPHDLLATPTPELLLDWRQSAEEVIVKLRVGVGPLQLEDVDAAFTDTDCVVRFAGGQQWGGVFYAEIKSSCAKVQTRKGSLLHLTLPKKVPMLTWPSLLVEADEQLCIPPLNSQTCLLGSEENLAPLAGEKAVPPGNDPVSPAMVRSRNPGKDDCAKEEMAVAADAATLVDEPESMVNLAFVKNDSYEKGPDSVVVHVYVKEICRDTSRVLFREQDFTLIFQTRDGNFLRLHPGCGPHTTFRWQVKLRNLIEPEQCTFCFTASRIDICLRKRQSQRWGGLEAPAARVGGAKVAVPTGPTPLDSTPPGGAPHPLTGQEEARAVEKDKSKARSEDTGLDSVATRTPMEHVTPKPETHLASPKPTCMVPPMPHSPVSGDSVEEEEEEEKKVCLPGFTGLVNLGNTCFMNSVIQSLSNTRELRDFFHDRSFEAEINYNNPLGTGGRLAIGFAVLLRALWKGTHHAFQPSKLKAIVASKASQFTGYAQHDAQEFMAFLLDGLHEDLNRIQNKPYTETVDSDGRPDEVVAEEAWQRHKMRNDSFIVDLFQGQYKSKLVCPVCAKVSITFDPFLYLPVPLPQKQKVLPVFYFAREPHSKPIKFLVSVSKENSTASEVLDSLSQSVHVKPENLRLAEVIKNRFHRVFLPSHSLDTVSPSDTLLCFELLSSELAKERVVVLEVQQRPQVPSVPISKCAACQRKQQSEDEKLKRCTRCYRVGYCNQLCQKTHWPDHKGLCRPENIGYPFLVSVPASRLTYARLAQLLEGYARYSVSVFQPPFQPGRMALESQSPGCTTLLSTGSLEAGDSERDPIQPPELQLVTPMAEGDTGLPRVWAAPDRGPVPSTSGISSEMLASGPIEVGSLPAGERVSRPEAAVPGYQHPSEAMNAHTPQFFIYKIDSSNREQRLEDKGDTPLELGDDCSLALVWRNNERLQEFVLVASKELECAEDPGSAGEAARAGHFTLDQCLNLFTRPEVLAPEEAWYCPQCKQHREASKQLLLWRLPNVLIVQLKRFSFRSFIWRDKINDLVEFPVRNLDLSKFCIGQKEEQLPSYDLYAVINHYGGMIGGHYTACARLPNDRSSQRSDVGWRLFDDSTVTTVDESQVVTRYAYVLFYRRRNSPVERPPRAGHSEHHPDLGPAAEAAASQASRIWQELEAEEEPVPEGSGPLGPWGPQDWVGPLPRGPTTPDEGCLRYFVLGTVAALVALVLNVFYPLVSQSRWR
# Summary of the method: (§1)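 Global-median-normalised Spectronaut label-free quantities were compared by unpaired t-test, and values are average log2 ratios of fragment over vehicle. Only proteins with ≥2 unique peptides were used. HEK293T lysate (495 µg per sample) was treated in triplicate with fragment at 200 µM or vehicle for 3 h and then with Biotin-Ahx-Ub-VS at 0.5 µM final for 1 h. Labelled DUBs were then NeutrAvidin-enriched, digested with LysC and trypsin, and run by diaPASEF LC-MS/MS.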
# USP24 = USP24 (UniProt Q9UPU5)
# USP24, sequence (Q9UPU5 whole entry): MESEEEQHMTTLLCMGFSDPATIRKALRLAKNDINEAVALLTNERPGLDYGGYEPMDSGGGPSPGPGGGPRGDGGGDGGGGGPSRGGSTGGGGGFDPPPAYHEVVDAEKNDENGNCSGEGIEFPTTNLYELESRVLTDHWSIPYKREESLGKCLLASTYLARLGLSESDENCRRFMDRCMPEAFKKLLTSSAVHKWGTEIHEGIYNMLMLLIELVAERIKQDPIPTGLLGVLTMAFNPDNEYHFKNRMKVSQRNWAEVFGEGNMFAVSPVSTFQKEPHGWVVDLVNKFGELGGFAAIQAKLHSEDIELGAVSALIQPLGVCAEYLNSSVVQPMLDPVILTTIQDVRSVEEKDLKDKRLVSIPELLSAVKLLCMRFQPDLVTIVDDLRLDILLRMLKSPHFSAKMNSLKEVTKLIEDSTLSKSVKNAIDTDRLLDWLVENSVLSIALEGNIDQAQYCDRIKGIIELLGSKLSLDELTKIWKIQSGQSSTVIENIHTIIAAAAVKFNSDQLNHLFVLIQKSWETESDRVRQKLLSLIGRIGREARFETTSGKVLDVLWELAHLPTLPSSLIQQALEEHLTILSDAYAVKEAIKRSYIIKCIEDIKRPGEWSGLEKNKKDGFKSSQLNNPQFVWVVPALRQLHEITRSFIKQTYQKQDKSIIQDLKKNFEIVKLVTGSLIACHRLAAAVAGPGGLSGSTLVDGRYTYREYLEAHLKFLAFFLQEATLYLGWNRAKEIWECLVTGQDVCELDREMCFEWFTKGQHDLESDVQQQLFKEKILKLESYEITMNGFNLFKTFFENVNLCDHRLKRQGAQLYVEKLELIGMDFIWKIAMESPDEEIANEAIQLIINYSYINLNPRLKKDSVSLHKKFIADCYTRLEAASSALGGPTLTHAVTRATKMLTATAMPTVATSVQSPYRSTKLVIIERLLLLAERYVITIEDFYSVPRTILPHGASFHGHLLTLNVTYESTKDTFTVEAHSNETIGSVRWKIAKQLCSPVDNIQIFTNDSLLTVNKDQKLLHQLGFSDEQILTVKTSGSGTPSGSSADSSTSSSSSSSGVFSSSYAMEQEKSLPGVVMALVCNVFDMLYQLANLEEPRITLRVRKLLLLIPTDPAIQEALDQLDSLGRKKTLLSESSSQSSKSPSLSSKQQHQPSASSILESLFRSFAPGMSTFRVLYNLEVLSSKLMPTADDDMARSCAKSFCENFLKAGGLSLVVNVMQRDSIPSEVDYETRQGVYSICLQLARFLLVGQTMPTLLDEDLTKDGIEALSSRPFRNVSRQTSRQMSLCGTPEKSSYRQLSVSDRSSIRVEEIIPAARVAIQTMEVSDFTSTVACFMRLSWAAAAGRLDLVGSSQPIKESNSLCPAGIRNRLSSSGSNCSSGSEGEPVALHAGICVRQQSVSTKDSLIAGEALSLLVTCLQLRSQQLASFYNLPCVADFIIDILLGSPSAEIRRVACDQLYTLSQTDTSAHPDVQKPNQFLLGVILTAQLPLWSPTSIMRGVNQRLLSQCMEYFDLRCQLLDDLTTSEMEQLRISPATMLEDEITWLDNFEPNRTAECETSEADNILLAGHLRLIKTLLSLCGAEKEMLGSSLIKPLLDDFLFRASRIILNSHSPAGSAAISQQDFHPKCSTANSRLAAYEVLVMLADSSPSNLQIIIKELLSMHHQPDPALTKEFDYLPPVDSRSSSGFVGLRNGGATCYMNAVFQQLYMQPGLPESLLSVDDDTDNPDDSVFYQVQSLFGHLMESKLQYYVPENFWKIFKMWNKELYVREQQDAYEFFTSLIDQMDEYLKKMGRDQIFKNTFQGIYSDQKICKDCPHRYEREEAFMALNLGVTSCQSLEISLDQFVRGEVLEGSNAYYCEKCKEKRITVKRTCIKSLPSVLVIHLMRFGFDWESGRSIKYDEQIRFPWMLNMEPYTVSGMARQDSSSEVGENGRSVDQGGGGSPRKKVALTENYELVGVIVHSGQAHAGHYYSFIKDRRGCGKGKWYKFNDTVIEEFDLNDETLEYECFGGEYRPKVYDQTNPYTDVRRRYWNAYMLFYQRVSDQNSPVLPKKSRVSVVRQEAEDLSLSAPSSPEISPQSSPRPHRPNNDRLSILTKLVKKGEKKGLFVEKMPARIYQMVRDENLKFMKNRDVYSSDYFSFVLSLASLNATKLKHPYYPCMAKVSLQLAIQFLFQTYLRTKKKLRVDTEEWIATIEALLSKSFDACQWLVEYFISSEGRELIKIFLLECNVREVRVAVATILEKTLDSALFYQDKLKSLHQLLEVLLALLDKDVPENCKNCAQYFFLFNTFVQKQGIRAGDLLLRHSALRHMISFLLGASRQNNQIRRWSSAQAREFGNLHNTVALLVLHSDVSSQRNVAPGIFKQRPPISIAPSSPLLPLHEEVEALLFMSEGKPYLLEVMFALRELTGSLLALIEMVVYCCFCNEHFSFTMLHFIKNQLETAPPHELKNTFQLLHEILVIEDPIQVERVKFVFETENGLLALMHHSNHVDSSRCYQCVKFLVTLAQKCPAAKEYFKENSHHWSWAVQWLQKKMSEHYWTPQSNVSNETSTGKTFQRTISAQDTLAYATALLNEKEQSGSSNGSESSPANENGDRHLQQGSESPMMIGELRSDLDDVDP
# Summary of the method: as §1
# USP25 = molecular target: T2, USP25 (UniProt Q9UHP3)
# T2 sequence (whole entry): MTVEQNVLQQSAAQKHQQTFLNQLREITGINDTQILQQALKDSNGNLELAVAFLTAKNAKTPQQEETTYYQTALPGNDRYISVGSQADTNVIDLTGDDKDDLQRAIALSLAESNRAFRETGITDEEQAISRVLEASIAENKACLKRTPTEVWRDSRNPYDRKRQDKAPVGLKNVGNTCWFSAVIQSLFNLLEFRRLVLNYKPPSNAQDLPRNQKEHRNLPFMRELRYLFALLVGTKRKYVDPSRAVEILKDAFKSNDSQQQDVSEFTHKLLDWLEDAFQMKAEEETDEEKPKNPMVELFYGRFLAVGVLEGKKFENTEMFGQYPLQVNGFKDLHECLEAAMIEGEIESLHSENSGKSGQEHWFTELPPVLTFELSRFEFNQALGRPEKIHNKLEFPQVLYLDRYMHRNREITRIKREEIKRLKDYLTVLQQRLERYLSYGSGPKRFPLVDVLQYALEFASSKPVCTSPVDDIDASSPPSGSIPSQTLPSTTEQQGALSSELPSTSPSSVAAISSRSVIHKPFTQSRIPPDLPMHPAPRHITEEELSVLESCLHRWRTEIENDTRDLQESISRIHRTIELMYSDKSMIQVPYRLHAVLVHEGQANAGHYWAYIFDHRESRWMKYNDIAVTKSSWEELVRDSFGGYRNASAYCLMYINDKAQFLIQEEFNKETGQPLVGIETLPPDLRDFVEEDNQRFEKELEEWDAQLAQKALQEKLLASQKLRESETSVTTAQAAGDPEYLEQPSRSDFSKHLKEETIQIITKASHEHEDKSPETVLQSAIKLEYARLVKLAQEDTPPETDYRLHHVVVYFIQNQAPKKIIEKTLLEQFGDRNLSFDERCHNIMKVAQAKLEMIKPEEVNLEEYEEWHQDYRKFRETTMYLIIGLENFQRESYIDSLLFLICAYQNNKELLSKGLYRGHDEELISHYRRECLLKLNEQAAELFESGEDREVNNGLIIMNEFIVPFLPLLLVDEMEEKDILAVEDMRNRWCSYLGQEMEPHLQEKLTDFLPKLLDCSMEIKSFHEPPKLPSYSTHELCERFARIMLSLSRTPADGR
# Summary of the method: as §1
# USP28 = molecular target: T3, USP28 (UniProt Q96RU2)
# T3 sequence (whole entry): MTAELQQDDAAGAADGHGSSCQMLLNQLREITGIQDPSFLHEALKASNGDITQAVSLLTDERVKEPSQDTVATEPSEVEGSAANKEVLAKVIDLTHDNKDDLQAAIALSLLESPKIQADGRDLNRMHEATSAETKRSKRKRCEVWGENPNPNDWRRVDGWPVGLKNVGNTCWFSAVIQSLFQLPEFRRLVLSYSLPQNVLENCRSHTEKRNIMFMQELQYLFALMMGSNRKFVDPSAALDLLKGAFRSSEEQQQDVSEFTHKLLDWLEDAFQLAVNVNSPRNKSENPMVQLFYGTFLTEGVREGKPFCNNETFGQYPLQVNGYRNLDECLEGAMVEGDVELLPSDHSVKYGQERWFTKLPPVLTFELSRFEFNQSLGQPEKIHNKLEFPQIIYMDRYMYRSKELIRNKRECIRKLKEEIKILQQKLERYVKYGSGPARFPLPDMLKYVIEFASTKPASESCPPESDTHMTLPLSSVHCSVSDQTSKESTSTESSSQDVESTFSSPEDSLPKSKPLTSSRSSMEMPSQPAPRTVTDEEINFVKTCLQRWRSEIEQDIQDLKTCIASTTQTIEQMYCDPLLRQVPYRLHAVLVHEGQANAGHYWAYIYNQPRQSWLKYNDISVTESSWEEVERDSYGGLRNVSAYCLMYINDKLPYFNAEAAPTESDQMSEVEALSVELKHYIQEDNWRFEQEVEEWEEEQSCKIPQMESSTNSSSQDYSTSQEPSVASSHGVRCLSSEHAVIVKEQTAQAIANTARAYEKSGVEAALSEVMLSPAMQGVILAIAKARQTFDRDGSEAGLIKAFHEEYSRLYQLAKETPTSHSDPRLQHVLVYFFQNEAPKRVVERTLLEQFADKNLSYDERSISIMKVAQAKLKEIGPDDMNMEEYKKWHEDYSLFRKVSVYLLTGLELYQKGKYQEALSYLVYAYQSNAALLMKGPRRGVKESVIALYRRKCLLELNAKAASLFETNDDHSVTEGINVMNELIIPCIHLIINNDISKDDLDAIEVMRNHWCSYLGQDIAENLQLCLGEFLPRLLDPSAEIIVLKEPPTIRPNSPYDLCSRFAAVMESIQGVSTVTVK
# Summary of the method: as §1
smiles,measurement,setting,value
Cc1ccccc1CN(C)C(=O)CCl,log2 ratio of Biotin-Ahx-Ub-VS probe labelling,USP19,-0.829
same,log2 ratio of Biotin-Ahx-Ub-VS probe labelling,USP24,-1.38 (active)
same,log2 ratio of Biotin-Ahx-Ub-VS probe labelling,USP25,-1.03 (active)
same,log2 ratio of Biotin-Ahx-Ub-VS probe labelling,USP28,-1.35 (active)
